From PubChem BioAssay (Tox21)
Records with an inconclusive call do not appear. Activity calls are given as the source filed them. Unless noted, the call rests on the fitted dose curve; in most records, active means well fitted curve in the direction sought with a large enough effect in the repeat runs; inconclusive means weak or mixed curves; inactive means no such curve, though single readings can be large; an effect the other way counts as inactive or inconclusive.

Assays:
[1] = qHTS assay to identify small molecule antagonists of the estrogen related receptor signaling pathway with the pleiotropic PPARgamma coactivator (PGC) from Tox21 10K library (AID 1224841; call rule not given here; further: actives are mostly falling curves and most rising ones were filed inactive; nearly all actives have a fitted effect of over 50% in size; further: potency means the concentration at half of the fitted maximal effect)
How it was run: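 In the PGC/ERR line, DMSO solutions of test chemicals are pin-delivered to 2,000 cells/well six hours after dispensing. Following eighteen hours' incubation, One-Glo reagent is added and luminescence recorded.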

[2] = molecular target: Thyrotropin receptor (Homo sapiens) (UniProt P16473); experiment: qHTS assay to identify small molecule agonists of the thyroid stimulating hormone receptor (TSHR) signaling pathway (AID 1224843; calls by dose curve; further: nearly all actives have a fitted effect of over 45% in size; further: potency means the concentration at half of the fitted maximal effect)
Sequence of Thyrotropin receptor (Homo sapiens) (P16473 whole entry, looked up): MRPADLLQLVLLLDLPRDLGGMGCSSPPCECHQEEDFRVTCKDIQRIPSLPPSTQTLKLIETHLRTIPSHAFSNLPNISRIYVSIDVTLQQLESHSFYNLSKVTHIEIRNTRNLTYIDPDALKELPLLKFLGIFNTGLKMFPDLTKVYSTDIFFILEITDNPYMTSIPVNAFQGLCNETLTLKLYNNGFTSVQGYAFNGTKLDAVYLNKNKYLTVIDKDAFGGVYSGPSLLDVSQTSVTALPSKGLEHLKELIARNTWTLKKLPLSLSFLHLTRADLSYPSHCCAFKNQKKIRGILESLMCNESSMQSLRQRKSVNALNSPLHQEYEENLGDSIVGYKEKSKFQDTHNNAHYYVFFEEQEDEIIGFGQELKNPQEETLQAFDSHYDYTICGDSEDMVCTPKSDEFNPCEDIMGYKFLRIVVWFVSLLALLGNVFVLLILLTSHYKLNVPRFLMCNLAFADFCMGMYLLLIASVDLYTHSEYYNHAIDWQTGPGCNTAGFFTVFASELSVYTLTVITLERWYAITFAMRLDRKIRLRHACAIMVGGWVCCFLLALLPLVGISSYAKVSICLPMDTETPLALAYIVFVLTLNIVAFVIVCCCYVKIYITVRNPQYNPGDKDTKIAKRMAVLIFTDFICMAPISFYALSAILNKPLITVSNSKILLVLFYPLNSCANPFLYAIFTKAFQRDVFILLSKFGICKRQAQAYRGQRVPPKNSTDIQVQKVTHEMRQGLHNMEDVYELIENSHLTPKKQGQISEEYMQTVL
How it was run: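 A cell-based cAMP HTRF format was run in TSHR-transfected HEK293 cells, 800 per well. Treatment: 30 min, room temperature. Detection: 1 h with labelled cAMP and anti-cAMP cryptate. Concentration-response over 15 points, three replicates.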

[3] = qHTS assay to identify small molecule antagonists of the estrogen related receptor (ERR) signaling pathway from Tox21 library (AID 1224848); further: potency means the concentration at half of the fitted maximal effect; nearly all actives have a fitted effect of over 50% in size
How it was run: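 ERR cell line, 2,000 cells/well. 6 h settle, then compound (DMSO) added; 18 h at 37 C; ONE-Glo luminescence after 30 min RT.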

[4] = molecular target: Estrogen receptor (Homo sapiens) (UniProt P03372); experiment: qHTS assay to identify small molecule antagonists of the estrogen receptor alpha (ER-alpha) signaling pathway using the BG1 cell line in the presence of 0.1 nM 17-beta-estradiol (AID 1259244); further: nearly all actives have a fitted effect of over 50% in size; further: potency means the concentration at half of the fitted maximal effect
Sequence of Estrogen receptor (Homo sapiens) (P03372 whole entry, looked up): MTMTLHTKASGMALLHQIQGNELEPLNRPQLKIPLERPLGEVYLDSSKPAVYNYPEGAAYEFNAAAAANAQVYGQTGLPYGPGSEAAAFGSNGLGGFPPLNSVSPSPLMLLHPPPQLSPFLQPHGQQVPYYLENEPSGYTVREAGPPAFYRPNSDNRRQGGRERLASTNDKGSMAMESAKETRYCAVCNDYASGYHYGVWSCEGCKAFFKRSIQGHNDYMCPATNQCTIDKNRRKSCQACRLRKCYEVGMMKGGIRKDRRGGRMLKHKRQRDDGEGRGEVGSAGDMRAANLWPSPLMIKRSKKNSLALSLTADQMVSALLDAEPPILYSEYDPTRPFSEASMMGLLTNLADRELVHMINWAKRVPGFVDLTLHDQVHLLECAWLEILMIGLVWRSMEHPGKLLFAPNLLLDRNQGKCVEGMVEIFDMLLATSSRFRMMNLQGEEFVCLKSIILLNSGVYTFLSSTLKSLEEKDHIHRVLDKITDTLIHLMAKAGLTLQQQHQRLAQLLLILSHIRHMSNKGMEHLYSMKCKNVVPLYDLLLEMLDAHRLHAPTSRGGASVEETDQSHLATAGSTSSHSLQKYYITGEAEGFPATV
How it was run: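 Seeding of stripped-serum-adapted VM7Luc4E2 cells, 24 h attachment, compound transfer, then 0.1 nM final 17beta-estradiol; after 22 h incubation, ONE-Glo reagent and luminescence reading.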

[5] = molecular target: Estrogen receptor beta (Homo sapiens) (UniProt Q92731); experiment: qHTS assay to identify small molecule agonists of the estrogen receptor beta (ER-beta) signaling pathway (AID 1259377; active means well fitted activation curve with a large enough effect in the signal ratio in the repeat runs, not every such curve was filed as active; the % refers to the signal ratio)
Sequence of Estrogen receptor beta (Homo sapiens) (Q92731 whole entry, looked up): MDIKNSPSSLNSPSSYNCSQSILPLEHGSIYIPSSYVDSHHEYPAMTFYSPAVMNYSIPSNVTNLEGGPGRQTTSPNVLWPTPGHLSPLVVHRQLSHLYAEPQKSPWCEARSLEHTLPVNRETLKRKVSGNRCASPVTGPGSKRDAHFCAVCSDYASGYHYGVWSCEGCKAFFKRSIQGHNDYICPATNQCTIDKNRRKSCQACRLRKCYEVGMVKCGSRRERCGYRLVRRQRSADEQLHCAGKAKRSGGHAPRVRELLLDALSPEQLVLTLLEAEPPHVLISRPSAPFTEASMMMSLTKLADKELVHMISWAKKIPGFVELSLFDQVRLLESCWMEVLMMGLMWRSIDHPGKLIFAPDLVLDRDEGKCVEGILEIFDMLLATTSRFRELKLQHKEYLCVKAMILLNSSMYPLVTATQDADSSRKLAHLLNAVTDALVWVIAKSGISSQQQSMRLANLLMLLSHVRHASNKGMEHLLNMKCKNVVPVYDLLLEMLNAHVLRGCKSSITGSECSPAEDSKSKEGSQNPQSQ
How it was run: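 qHTS in ER-beta-UAS-bla HEK293T cells: 6 hr settling, then 16 hr compound at 37C, then LiveBLAzer substrate 2 h at RT before fluorescence reading.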

[6] = molecular target: Thyrotropin-releasing hormone receptor (Homo sapiens) (UniProt P34981); experiment: qHTS assay to identify small molecule antagonists of the thyrotropin-releasing hormone receptor (TRHR) signaling pathway (AID 1346877; active means well fitted inhibition curve with a large enough effect in the repeat runs, not every such curve was filed as active; further: series mostly up to about 51 µM)
Sequence of Thyrotropin-releasing hormone receptor (Homo sapiens) (P34981 whole entry, looked up): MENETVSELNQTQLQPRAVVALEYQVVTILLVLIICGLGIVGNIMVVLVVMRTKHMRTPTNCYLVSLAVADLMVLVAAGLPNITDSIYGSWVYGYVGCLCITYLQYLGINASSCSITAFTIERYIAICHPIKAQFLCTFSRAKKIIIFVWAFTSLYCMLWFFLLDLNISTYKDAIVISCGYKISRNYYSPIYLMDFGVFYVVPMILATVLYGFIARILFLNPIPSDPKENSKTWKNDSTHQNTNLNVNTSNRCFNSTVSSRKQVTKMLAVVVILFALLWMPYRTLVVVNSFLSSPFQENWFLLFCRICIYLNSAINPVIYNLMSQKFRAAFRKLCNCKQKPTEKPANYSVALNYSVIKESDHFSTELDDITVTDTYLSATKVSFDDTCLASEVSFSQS
How it was run: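 Human TRHR in HEK293 cells; inhibition of the intracellular calcium rise triggered by 1 nM TRH was followed by fluorescence over 3 min. Compounds were run at 15 concentrations, three replicates each.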

[7] = qHTS assay to test for compound auto fluorescence at 590 nm (red) in HepG2 cells (AID 720674)
How it was run: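 1 hr compound incubation on HepG2 cells, 37 C, 5% CO2; plate read ex 540 nm / em 590 nm; intensities reported as Rose Bengal sodium equivalents.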

[8] = qHTS assay to test for compound auto fluorescence at 535 nm (green) in HepG2 cells (AID 720675)
[9] = qHTS assay to test for compound auto fluorescence at 460 nm (blue) in HEK293 cells (AID 720678)
How it was run: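 HEK293 cells (2,000 per well, medium with 10% dialyzed FBS) attached for 4-5 hr at 37C, then received compound and stood overnight at 37C, 5% CO2. Blue fluorescence was read at Ex/Em 405/460 nm and expressed relative to triamterene.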

[10] = qHTS assay to test for compound auto fluorescence at 590 nm (red) in HEK293 cells (AID 720679)
How it was run: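 HEK293 cells (2,000/well, medium with 10% dialyzed FBS) attached for 4-5 hr at 37C, received 23 nL compound and were incubated overnight at 37C, 5% CO2. Red fluorescence was then read at 540/590nm Ex/Em, referenced to Rose Bengal sodium.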

[11] = qHTS assay to test for compound auto fluorescence at 535 nm (green) in HEK293 cells (AID 720680)
[12] = qHTS assay to test for compound auto fluorescence at 460 nm (blue) in HEK293 cell free culture (AID 720681)
How it was run: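 Blue fluorescence (Ex 405/Em 460 nm, triamterene-equivalent) was read immediately after pin transfer of compound or DMSO into medium (DMEM, 10% FBS) without cells.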

[13] = qHTS assay to test for compound auto fluorescence at 535 nm (green) in HEK293 cell free culture (AID 720682)
How it was run: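 DMEM + 10% FBS, cell-free; cpd or DMSO pinned in; Ex485/Em535 read; output as fluorescein-equivalent signal.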

[14] = qHTS assay to test for compound auto fluorescence at 590 nm (red) in HEK293 cell free culture (AID 720683)
How it was run: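 Red-channel autofluorescence of compounds in culture medium (DMEM, 10% FBS), no cells, measured at 540/590 nm. Rose Bengal sodium is the reference fluorophore for equivalence.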

[15] = qHTS assay to test for compound auto fluorescence at 590 nm (red) in HepG2 cell free culture (AID 720684)
How it was run: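 No cells present: MEM + 10% FBS only. Compound pinned in, red label read (540/590 nm). Activity = fluorescence equivalent to Rose Bengal sodium.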

[16] = qHTS assay to test for compound auto fluorescence at 460 nm (blue) in HepG2 cell free culture (AID 720685)
How it was run: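 Cell-free plates of MEM plus 10% FBS received 23 nL compound or DMSO vehicle; blue-channel (405/460 nm) intensity scored against triamterene as reference fluorophore.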

[17] = qHTS assay to test for compound auto fluorescence at 535 nm (green) in HepG2 cell free culture (AID 720686)
[18] = qHTS assay to test for compound auto fluorescence at 460 nm (blue) in HepG2 cells (AID 720687)
How it was run: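 Blue-channel autofluorescence (Ex/Em 405/460 nm, triamterene-equivalent) was measured after 1 hr compound exposure at 37 C, 5% CO2. Cells were HepG2, plated overnight at 37 C in MEM plus 10% FBS.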

[19] = qHTS assay for identifying genotoxic compounds that show differential cytotoxicity against isogenic chicken DT40 cell lines with known DNA damage response pathways - Rev3 mutant cell line (AID 743014); further: nearly all actives have a fitted effect of over 55% in size; further: potency means the concentration at half of the fitted maximal effect
[20] = qHTS assay to identify small molecule agonists of the progesterone receptor (PR) signaling pathway - cell viability counter screen (AID 1346799; calls by dose curve; further: nearly all actives have a fitted effect of over 45% in size; further: potency means the concentration at half of the fitted maximal effect)
How it was run: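 In parallel with the beta-lactamase readout, cytotoxicity toward PR-UAS-bla HEK293T cells was measured by CellTiter-Glo luminescence following 16 hr compound incubation in 2% charcoal-stripped FBS medium.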

Measured: Potency

Cc1cc(C)c(C(=O)P(=O)(c2ccccc2)c2ccccc2)c(C)c1
inactive: [2] | [4]
active: [1] 54.5 µM | [3] 54.5 µM

CC(c1ccccc1)(c1ccc(O)cc1)c1ccc(O)cc1
active: [1] 34.4 µM | [2] 15.4 µM | [3] 61.1 µM
inactive: [4] | [5] | [6]

OC(Cc1ccccc1Cl)(Cn1[nH]cnc1=S)C1(Cl)CC1 (configuration not stated)
inactive: [2] | [6]

c1ccc2c(c1)Sc1ccccc1N2CC1CN2CCC1CC2 (configuration not stated)
inactive: [7] | [8] | [9] | [10] | [11] | [12] | [13] | [14] | [15] | [16] | [17] | [18] | [1]
active: [19] 11.9 µM | [20] 13.3 µM

O=C1C(I)=CC(=C(c2cc(I)c(O)c(I)c2)c2ccccc2C(=O)O)C=C1I
inactive: [7] | [8] | [9] | [10] | [11] | [12] | [13] | [14] | [15] | [16] | [17] | [18] | [19] | [2] | [4]

Cc1nnc2n1-c1sc(CCc3ccc(CC(C)C)cc3)cc1C(c1ccccc1Cl)=NC2C (configuration not stated)
inactive: [7] | [8] | [9] | [10] | [11] | [12] | [13] | [14] | [15] | [17] | [18] | [5] | [6]
active: [19] 16.8 µM | [1] 10.6 µM | [2] 18.8 µM | [3] 9.44 µM | [4] 29.8 µM

Cc1ccc(N(SC(F)(Cl)Cl)S(=O)(=O)N(C)C)cc1
inactive: [7] | [8] | [9] | [10] | [12] | [13] | [14] | [15] | [16] | [17] | [18] | [5] | [20]
active: [19] 0.122 µM | [1] 24.3 µM | [3] 24.3 µM

ClC1=C(Cl)[C@]2(Cl)[C@@H]3[C@@H](Cl)[C@H]4O[C@H]4[C@@H]3C1(Cl)C2(Cl)Cl
inactive: [7] | [8] | [9] | [10] | [11] | [13] | [14] | [15] | [16] | [17] | [18] | [1] | [5]
active: [19] 34.4 µM

COc1ccc(C(c2ccc(OC)cc2)C(Cl)(Cl)Cl)cc1
inactive: [7] | [8] | [10] | [11] | [12] | [13] | [14] | [15] | [16] | [17] | [18] | [6]
active: [19] 44.4 µM | [1] 8.58 µM | [3] 30.5 µM

OCC(c1ccc(Cl)cc1)c1ccc(Cl)cc1
active: [19] 1.93 µM
inactive: [7] | [8] | [9] | [10] | [11] | [12] | [13] | [14] | [15] | [16] | [17] | [18] | [5] | [20] | [6]

CC1COC(Cn2cncn2)(c2ccc(Oc3ccc(Cl)cc3)cc2Cl)O1 (configuration not stated)
inactive: [7] | [8] | [9] | [10] | [11] | [12] | [13] | [14] | [15] | [16] | [17] | [18] | [2] | [5]
active: [19] 0.686 µM | [1] 8.63 µM | [3] 4.33 µM | [4] 10.9 µM

Cc1cccc(C)c1[N+](=O)[O-]
inactive: [5]

Clc1ccccc1-c1ccccc1Cl
inactive: [7] | [8] | [9] | [10] | [11] | [12] | [13] | [14] | [15] | [17] | [18] | [19] | [20]

Brc1ccc(Br)c(Br)c1
inactive: [5]

Cc1cccc([N+](=O)[O-])c1C
inactive: [5]

Nc1cccc([N+](=O)[O-])c1
inactive: [5]

Oc1ccc(Cl)cc1Cc1cc(Cl)ccc1O
inactive: [2]
